Screening results: PubChem, National Center for Advancing Translational Sciences (NCATS)
Shown are actives, neighbours in structure and some others; about 3% of the full set was active somewhere.
SNCA viab count – GF-AFC viability counterscreen for inhibitors of alpha-synuclein gene (SNCA) expression | hit rate 0.12% among 150,000 | HEK-293-SNCA-luc viability, GF-AFC fluorescence, 24 h | Potency, µM (series often up to 57.1 µM), for the others: at the top dose activity change, negative = cytotoxicity, most hits filed as cytotoxic;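 further: potency means the concentration at half of the fitted maximal effect; 0% = DMSO-treated cells and -100% = medium-only wells without cells; nearly all actives have a fitted effect of over 30% in size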
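HEK-293-SNCA-luc cells (1500/well) plated 24 h, then exposed 24 h to a dilution series; GF-AFC added 30 min at 37C, fluorescence 405/540 nm; normalised to medium-only and DMSO wells, Hill fit.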
IP6K1 inh – Primary qHTS assay for small molecule inhibitors of Inositol hexaphosphate kinase 1 (IP6K1); Inositol hexakisphosphate kinase 1 (Homo sapiens), Q92551; IP6K1 kinase, ADP-Glo luminescence, 2 h; stronger effect = lower value; activity change, % (series mostly up to about 58 µM); hit rate 0.81% among 140,000; AID 1645851, 2021; in the data active means activity change below about -25%; further: on the % scale 0 is the no-effect control and ±100 the full control effect
Target sequence (Q92551 whole entry, looked up): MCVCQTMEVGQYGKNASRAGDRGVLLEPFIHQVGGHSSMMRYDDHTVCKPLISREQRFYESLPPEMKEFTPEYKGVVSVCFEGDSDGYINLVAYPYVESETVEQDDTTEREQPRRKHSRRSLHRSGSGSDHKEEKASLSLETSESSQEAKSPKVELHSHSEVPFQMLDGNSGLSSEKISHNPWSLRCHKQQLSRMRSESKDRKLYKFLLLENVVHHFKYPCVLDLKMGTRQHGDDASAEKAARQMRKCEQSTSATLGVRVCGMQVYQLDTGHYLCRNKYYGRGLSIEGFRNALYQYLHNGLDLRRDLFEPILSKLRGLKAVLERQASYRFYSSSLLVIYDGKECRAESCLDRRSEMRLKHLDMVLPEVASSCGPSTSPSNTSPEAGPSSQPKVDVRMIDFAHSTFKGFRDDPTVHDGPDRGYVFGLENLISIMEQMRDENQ
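ADP-Glo luminescence measures ADP made by human IP6K1 during a 2 h RT reaction with ATP/IP6 (mix at 1.3 mM/130 uM); top library doses 57.5 and 19.1 uM final.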
KDM5B inhibitor – Primary screen for KDM5B Histone Demethylases FDH-coupled qHTS | Lysine-specific demethylase 5B (Homo sapiens), Q9UGL1 | KDM5B demethylase, FDH-coupled NADH fluorescence (FDH is formaldehyde dehydrogenase) | Potency, µM (titrated, usually from 57.7 µM), usual class: inhibitors | hit rate 2.6% among 220,000 | AID 1347165, 2019; further: potency means the concentration at half of the fitted maximal effect; 0% is about no effect; nearly all actives have a fitted effect of over 70% in size
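KDM5BΔAP (200 nM final) in 50 mM HEPES pH 7.5, 0.01% Tween-20 was preincubated 10 min at RT with compound over a concentration range. Substrate mix (H3K4me3 12.5 µM, α-KG 25 µM, Fe²⁺, ascorbate, NAD⁺, FDH) was added, and NADH fluorescence change over 30 min gave dose-response curves.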
SNCA expr inh – Primary qHTS assay for inhibitors of alpha-synuclein gene (SNCA) expression; HEK-293 SNCA-luciferase knock-in, luminescence, 24 h; Potency, µM (titrated, usually from 57.2 µM), for the others: top-dose activity change, negative = inhibition, usual class: inhibitors; hit rate 0.17% among 140,000;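 further: potency means the concentration at half of the fitted maximal effect; plate controls were DMSO cells for no effect and cell-free wells for full effect; nearly all actives have a fitted effect of over 45% in size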
IP6K1 inh cnf – Confirmatory qHTS assay for small molecule inhibitors of Inositol hexaphosphate kinase 1 (IP6K1); shares compounds with IP6K1 inh; recombinant IP6K1 kinase, ADP-Glo luminescence, 2 h; Potency, µM (series often up to 49 µM), for the others: at the highest dose activity change, negative = inhibition, hits mostly inhibitors; hit rate 13% among 1,200; further: potency means the concentration at half of the fitted maximal effect; on the % scale 0 is the no-effect control and ±100 the full control effect; nearly all actives have a fitted effect of over 65% in size
Active calls of the source: *; i = inactive; ? = inconclusive; / = no result given; ! = a repeat was not active; [ ] = dose if it differs, or a comment. Unless noted, the call rests on the fitted dose curve; in most records, active means well fitted curve in the direction sought with a large enough effect; inconclusive means small, poorly fitted or top-dose-only effect, or another doubt; inactive means no such curve, though single readings can be large; an effect the other way counts as inactive or inconclusive.

SMILES | SNCA viab count | IP6K1 inh | KDM5B inhibitor | SNCA expr inh | IP6K1 inh cnf
COc1cccc(-c2cc(-c3c(C)noc3C)c3cncn3c2)c1 | -8%[87.6 µM] | -11 | ? | 9%[87.6 µM] | /
O=C(NCc1ccccn1)C1CCN(c2nccc(-c3cccnc3)n2)CC1 | -1% | 8 | ? | 51% | /
CCOc1ccccc1CN1C(=O)c2ccccc2C1C(=O)NC1CCCCCC1 (stereo not given) | ? | -41* | i | -5% | -18%
COc1ccc2c(c1)C(COCc1ccc(C(=O)O)cc1)=CC(C)(C)CO2 | / | -1 | / | / | /
O=C(Cc1ccccc1)Nc1sc2c(c1C(=O)Nc1cccc(Cl)c1)CCCCC2 | -12% | -29* | i | 11% | 3%
CCc1ccccc1NC(=O)Nc1cccc(-c2ccc(N3CCOCC3)nn2)c1 | -3% | -26* | i | 59% | -24%
O=C(C1CCCN(Cc2cccc(-c3cccs3)c2)C1)N1CCC(c2ccccc2)CC1 (stereo not given) | / | 24 | / | / | /
O=C(O)c1ccccc1Nc1cccc(C(F)(F)F)c1 | 13%[23.9 µM] | -31* | / | -11%[25.6 µM] | ?
COc1cc(CN2CCN(S(=O)(=O)c3ccc(F)cc3)CC2)cc(OC)c1OC | -12% | -34* | ? | -4% | 2%
CC(C)CN(CCNC(=O)c1cn(C)c2ccc(S(=O)(=O)N3CCCC3)cc2c1=O)CC(C)C | -17% | 29 | i[11.5 µM] | 32% | -8%
CCOc1cccc(-c2nc3ccccc3c(=O)o2)c1 | 8% | -29* | i | 94% | ?
c1ccc(CCCc2noc(-c3ccc(NCc4ccccn4)nc3)n2)cc1 | -5% | 27 | ? | 119% | /
COc1cccc(C(=O)N2CC(Oc3cccc(-c4nc(-c5ccccc5)no4)c3)C2)c1 | -1% | -3 | i | 19% | /
NCCC(=O)N1CCC(n2nccc2NC(=O)Nc2cccc(F)c2)CC1 | 1% | -30* | 11µM* | 2% | 16%
COc1ccc(-c2ccnc(N[C@H]3CO[C@H]4[C@@H]3OC[C@@H]4NS(=O)(=O)c3ccc(NC(C)=O)cc3)n2)cc1 | -10% | -18 | ? | -17% | /
Fc1ccc(-c2ccc3ncc(Nc4ccc5c(c4)OCO5)n3n2)cc1 | -25%[87.6 µM] | -35* | i | 3%[87.6 µM] | ?
CN(C)c1ccc(NC(=O)CCc2ncc(-c3ccc(Cl)cc3)o2)cc1 | / | / | i | / | /
Cc1ccc(NC(=O)c2oc3c(c2C)-c2[nH]ncc2CC3)c(Cl)c1 | 14% | -45* | ? | 136% | -18%
COc1ccc(-c2cn3c(n2)sc2cc(C(=O)NCCCN4CCCCCC4)ccc23)cc1 | -26% | -62* | ? | 46% | -4%
CNC(=O)c1cccc(-c2cnc3[nH]cc(CC(=O)Nc4cccc(F)c4)c3c2)c1 | -20%[87.6 µM] | -8 | i | -22%[87.6 µM] | /
Cc1c(Cl)cccc1NC(=O)CSc1nc(=O)[nH]c2c1CCCC2 | -2% | -27* | i | -4% | -16%
Cc1ccc([N+](=O)[O-])c(Oc2ncnc3c2oc2ccccc23)c1 | 1% | -29* | i | 20% | 3%
CC(C)c1noc(-c2cccn3c(CNC(=O)CC4CCCCC4)nnc23)n1 | 7% | 19 | ? | 24% | /
CCOC(=O)c1cc2c(=O)n3ccccc3nc2n(Cc2ccco2)c1=NC(=O)c1cccc(C)c1 | ? | -36* | ? | -24% | ?
COCc1nc2nc(-c3ccccc3)c(-c3ccccc3OC)cc2n1C | 0%[87.6 µM] | 5 | ? | -4%[87.6 µM] | /
SMILES | SNCA viab count | IP6K1 inh | KDM5B inhibitor | SNCA expr inh | IP6K1 inh cnf
Cc1cnc(Nc2ccc(F)cc2Cl)nc1-c1c[nH]c(C(=O)NC(CO)c2cccc(Cl)c2)c1 (stereo not given) | -27% | -42* | / | / | 9.2µM*
CC(C)C[C@H](C(=O)O)c1cc(-c2ccc(C(F)(F)F)cc2)cc(-c2ccc(C(F)(F)F)cc2)c1 | -34% | -30* | / | / | ?
O=C(NCc1cccs1)c1ccc2nnc(Cc3ccco3)n2c1 | -4%[87.6 µM] | -32*! | / | 24%[87.6 µM] | ?
COc1ccc(N2CCN(S(=O)(=O)c3ccc(-c4cnc(C5CC5)o4)cc3)CC2)cc1 | -8% | -41* | i | -10% | -7%
COc1ccc(-c2cnc3[nH]cc(CC(=O)NC4CCC(O)CC4)c3c2)cc1 (stereo not given) | -16%[87.6 µM] | -14 | ? | 8%[87.6 µM] | /
COc1ccc2c(c1)C(CN1CCN(c3ccc4oc(C(=O)O)cc4c3Cl)CC1)=CC(C)(C)CO2 | / | -74* | / | / | -12%
O=C(Nc1ccc(N2CCC(N3CCCCC3)CC2)c(C(=O)O)c1)c1ccc(Br)cc1 | 9% | -29* | ? | 42% | ?
Cc1c(CC(=O)N2CCOCC2)c(=O)oc2cc(O)ccc12 | / | / | i | / | /
O=C(NCCN[S+](=O)([O-])c1ccccc1)c1ccc(-c2cccc(C(F)(F)F)c2)cc1 | / | 5 | / | / | /
O=C(Nc1ccc(Cl)nc1)c1ccn2nccc2c1 | 8%[87.6 µM] | 1 | ? | 13%[87.6 µM] | /
N#Cc1ccc(Oc2ccc(-c3ccc(Oc4ccc(C#N)cc4)cc3)cc2)cc1 | / | / | i | / | /
Cc1c(-c2cccc(Cl)c2)nc2ccccc2c1C(=O)NC1CCCC1 | / | / | i | / | /
Cc1ccc(CNC(=O)c2cc(NC(=O)C(C)C)cc3nc(C)ccc23)cc1 | 8% | 12 | ? | 3% | /
Cc1cc(C)cc(OC(=O)c2snnc2C)c1 | 3% | -35* | ? | -5% | -12%
Cc1ccc(-c2ccc3nnc(CNC(=O)Cc4ccccc4Cl)n3n2)cc1 | 2% | -15 | ? | ? | /
CCCCN1CCN(C(=O)CCc2cc3ccc(C)cc3[nH]c2=O)CC1 | 12% | 19 | i | 2% | /
